Assay results as given in PubChem BioAssay (Tox21).
Records with an inconclusive call do not appear. The source made the active and inactive calls. Unless noted, calls follow the shape of the dose curve; as a rule, active = well fitted curve in the direction sought with a large enough effect in the repeat runs; inconclusive = weak or mixed curves; inactive = no such curve, though single readings can be large; an effect the other way counts as inactive or inconclusive.

Assays:
[1] = qHTS assay to identify small molecule agonists of the peroxisome proliferator-activated receptor delta (PPARd) signaling pathway - cell viability counter screen (AID 743211); also: nearly all actives have a fitted effect of over 55% in size
In short: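 qHTS cell viability: PPARd-bla HEK293H; 17 h cpd, 37C; CellTiter-Glo, luminescence at 30 min RT.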

[2] = molecular target: Peroxisome proliferator-activated receptor delta (Homo sapiens) (UniProt Q03181); assay: qHTS assay to identify small molecule agonists of the peroxisome proliferator-activated receptor delta (PPARd) signaling pathway (AID 743212; calls by dose curve)
Chain of Peroxisome proliferator-activated receptor delta (Homo sapiens) (Q03181 whole entry, looked up): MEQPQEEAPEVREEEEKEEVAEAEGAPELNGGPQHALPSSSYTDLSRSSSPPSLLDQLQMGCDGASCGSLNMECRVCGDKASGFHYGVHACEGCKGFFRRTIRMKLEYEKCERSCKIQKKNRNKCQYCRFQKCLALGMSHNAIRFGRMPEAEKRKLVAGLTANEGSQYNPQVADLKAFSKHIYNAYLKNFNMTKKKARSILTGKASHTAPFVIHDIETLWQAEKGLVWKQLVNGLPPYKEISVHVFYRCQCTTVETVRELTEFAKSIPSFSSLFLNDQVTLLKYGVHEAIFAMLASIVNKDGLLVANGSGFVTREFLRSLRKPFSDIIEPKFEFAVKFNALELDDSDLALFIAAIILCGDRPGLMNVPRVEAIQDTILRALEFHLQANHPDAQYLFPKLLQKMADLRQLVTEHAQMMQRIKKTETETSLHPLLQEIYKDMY
In short: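 GeneBLAzer UAS-bla HEK293H cells carrying a PPARδ construct were exposed to compounds at 37 °C. Beta-lactamase activity was read by FRET fluorescence after 2 h at room temperature with LiveBLAzer B/G substrate.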

[3] = molecular target: Bile acid receptor (Homo sapiens) (UniProt Q96RI1); assay: qHTS assay to identify small molecule antagonists of the farnesoid-X-receptor (FXR) signaling pathway (AID 743217; active = well fitted inhibition curve with a large enough effect in the signal ratio in the repeat runs, not every such curve was filed as active; the % refers to the signal ratio)
Chain of Bile acid receptor (Homo sapiens) (Q96RI1 whole entry, looked up): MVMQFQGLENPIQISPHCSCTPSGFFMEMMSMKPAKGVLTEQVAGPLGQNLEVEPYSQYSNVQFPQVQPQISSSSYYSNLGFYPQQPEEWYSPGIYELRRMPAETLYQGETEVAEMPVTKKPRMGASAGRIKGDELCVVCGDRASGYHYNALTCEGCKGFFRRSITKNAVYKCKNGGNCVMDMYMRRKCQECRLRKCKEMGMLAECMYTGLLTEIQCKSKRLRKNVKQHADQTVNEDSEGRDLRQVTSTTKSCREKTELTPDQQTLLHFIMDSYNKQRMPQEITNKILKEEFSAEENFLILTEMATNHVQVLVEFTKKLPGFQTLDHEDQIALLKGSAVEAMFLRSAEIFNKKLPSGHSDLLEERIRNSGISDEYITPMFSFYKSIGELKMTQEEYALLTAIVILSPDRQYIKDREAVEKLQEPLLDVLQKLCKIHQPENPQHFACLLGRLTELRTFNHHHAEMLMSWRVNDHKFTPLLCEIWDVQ
In short: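 FXR-UAS-bla HEK 293T cells (beta-lactamase reporter) given compound plus chenodeoxycholic acid (50 uM final), 16 h at 37C. LiveBLAzer B/G FRET substrate added for 2 h at room temperature; fluorescence read.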

[4] = qHTS assay to identify small molecule agonists of the farnesoid-X-receptor (FXR) signaling pathway - cell viability counter screen (AID 743218); also: nearly all actives have a fitted effect of over 45% in size
In short: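 FXR-UAS-bla HEK 293T cells exposed to compounds for 16 h at 37C. Cytotoxicity read in the same wells by CellTiter-Glo luminescence after 30 min at room temperature, following the beta-lactamase FRET read.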

[5] = molecular target: Bile acid receptor (Homo sapiens) (UniProt Q96RI1); assay: qHTS assay to identify small molecule agonists of the farnesoid-X-receptor (FXR) signaling pathway (AID 743220; active = well fitted activation curve with a large enough effect in the signal ratio in the repeat runs, not every such curve was filed as active; the % refers to the signal ratio)
In short: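 Beta-lactamase reporter under UAS control in GeneBLAzer FXR HEK 293T cells (5000/well) measured with LiveBLAzer FRET substrate after 2 h at room temperature. Compound exposure lasted 16 h at 37C.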

[6] = qHTS assay to identify small molecule antagonists of the farnesoid-X-receptor (FXR) signaling pathway - cell viability counter screen (AID 743221; active = well fitted cell-killing curve with a large enough effect in the repeat runs, not every such curve was filed as active; also: nearly all actives have a fitted effect of over 50% in size)
In short: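 After a 5 h settling period, FXR-bla HEK 293T cells receive compound and chenodeoxycholic acid (50 uM final) and incubate 16 h at 37 C; CellTiter-Glo luminescence, read after 30 min at room temperature, reports cell viability.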

[7] = molecular target: Vitamin D3 receptor (Homo sapiens) (UniProt P11473); assay: qHTS assay to identify small molecule agonists of the vitamin D receptor (VDR) signaling pathway (AID 743222; calls by dose curve)
Chain of Vitamin D3 receptor (Homo sapiens) (P11473 whole entry, looked up): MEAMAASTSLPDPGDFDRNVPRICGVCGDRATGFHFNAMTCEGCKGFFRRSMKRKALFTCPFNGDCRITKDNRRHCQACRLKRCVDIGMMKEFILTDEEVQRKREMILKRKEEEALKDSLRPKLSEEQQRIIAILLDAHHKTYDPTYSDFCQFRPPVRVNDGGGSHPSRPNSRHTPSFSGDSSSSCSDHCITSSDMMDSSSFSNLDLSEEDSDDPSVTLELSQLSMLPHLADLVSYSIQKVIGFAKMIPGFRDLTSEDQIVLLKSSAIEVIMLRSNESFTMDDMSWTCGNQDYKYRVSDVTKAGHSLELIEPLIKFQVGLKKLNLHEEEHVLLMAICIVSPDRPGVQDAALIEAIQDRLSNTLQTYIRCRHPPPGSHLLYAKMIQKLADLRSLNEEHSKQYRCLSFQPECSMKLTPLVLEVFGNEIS
In short: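 VDR-bla cells plated 4 h at 37 C, then exposed to compounds for 16 h at 37 C. Beta-lactamase reporter activity measured by fluorescence after 2 h room-temperature loading with LiveBLAzer B/G FRET substrate.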

[8] = molecular target: Vitamin D3 receptor (Homo sapiens) (UniProt P11473); assay: qHTS assay to identify small molecule antagonists of the vitamin D receptor (VDR) signaling pathway (AID 743223; active = well fitted inhibition curve with a large enough effect in the signal ratio in the repeat runs, not every such curve was filed as active; the % refers to the signal ratio)
In short: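 Reporter line VDR-bla; stimulus 1alpha,25-(OH)2 vitamin D3, 3 nM final; compound co-addition, 16 h 37C/5% CO2; LiveBLAzer B/G substrate 2 h RT; fluorescence intensity.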

[9] = qHTS assay to identify small molecule antagonists of the vitamin D receptor (VDR) signaling pathway - cell viability counter screen (AID 743225); also: nearly all actives have a fitted effect of over 50% in size
In short: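 Parallel cytotoxicity test: VDR-UAS-bla HEK 293T, 3 nM (final) 1-alpha,25-dihydroxyvitamin D3 with test compound, 16 h, 37C. Endpoint is CellTiter-Glo luminescence in the same wells.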

[10] = molecular target: Nuclear receptor ROR-gamma (Homo sapiens) (UniProt P51449); assay: qHTS assay to identify small molecule antagonists of the retinoid-related orphan receptor gamma (ROR-gamma) signaling pathway (AID 1159521;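 also: CHO cells with doxycycline inducible ROR-gamma driving an RORE luciferase reporter; top concentration of the series differs between compounds; nearly all actives have a fitted effect of over 50% in size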)
In short: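 Decreased RORE-driven luciferase luminescence indicates antagonism. Tet-on RORγ CHO cells received compound, then 1 uM final doxycycline 2 h later; signal read after 16 h incubation.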

[11] = qHTS assay to identify small molecule agonists of the AP-1 signaling pathway - cell viability counter screen (AID 1159525; calls by dose curve; also: nearly all actives have a fitted effect of over 55% in size)
In short: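 AP-1-bla ME-180 cells in Opti-MEM with 0.5% dialyzed FBS, compound exposure 5 h at 37 C in 15-point titration. Viability read in the same wells as ATP content by CellTiter-Glo luminescence, normalised to tetra-n-octylammonium bromide and DMSO controls.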

[12] = qHTS assay to identify small molecule antagonists of the retinoid acid receptor (RAR) signaling pathway - cell viability counter screen (AID 1159551); also: nearly all actives have a fitted effect of over 35% in size
In short: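 C3RL4 RARE-luciferase cells, 1,000/well, incubated overnight, then dosed with compound plus 1 uM retinol (final). After 6 hr at 37 C, viability read by CellTiter-Glo ATP luminescence following 30 min at room temperature.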

[13] = qHTS assay to identify small molecule antagonists of the retinoic acid receptor (RAR) signaling pathway (AID 1159552; also: nearly all actives have a fitted effect of over 50% in size)
In short: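 C3RL4 RARE-luc cells, overnight plating; retinol 1 uM final added right after compound; 6 hr 37 C; luciferase read at 30 min RT.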

[14] = qHTS assay to identify small molecule agonists of the AP-1 signaling pathway (AID 1159526; calls by dose curve)
[15] = molecular target: Retinoic acid receptor RXR-alpha (Homo sapiens) (UniProt P19793); assay: qHTS assay to identify small molecule agonists of the RXR signaling pathway (AID 1159527; calls by dose curve; also: nearly all actives have a fitted effect of over 35% in size)
Chain of Retinoic acid receptor RXR-alpha (Homo sapiens) (P19793 whole entry, looked up): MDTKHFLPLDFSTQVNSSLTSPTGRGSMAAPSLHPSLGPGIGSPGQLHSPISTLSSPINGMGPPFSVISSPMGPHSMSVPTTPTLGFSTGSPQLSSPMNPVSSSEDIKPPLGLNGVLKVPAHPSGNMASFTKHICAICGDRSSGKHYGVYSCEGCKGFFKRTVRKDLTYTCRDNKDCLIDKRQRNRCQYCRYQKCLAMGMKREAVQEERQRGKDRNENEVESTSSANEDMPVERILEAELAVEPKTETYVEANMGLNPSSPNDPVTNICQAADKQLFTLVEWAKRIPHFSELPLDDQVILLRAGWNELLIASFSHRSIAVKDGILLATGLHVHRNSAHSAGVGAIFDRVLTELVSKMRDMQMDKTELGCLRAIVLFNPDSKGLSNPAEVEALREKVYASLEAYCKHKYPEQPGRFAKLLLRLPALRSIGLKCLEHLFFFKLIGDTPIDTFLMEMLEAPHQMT
In short: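 16 hr incubation of compound-treated RXR-alpha-UAS-bla HEK 293T cells (2% charcoal-stripped FBS, 37 C) preceded a 2 hr room-temperature LiveBLAzer FRET substrate step and blue/green fluorescence measurement.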

[16] = qHTS assay to identify small molecule agonists of the RXR signaling pathway - cell viability counter screen (AID 1159529)
In short: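 In this parallel viability measure, GeneBLAzer RXR-alpha HEK 293T cells (2% charcoal-stripped FBS) were given a 5 hr preincubation, treated with compounds 16 hr at 37 C, and read by CellTiter-Glo luminescence.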

[17] = qHTS assay to identify small molecule antagonists of the peroxisome proliferator-activated receptor delta (PPARd) signaling pathway - cell viability counter screen (AID 743213); also: nearly all actives have a fitted effect of over 50% in size
In short: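 Same-well viability: cells pre-incubated 5 h, dosed with compound plus 300 nM L165041, kept 17 h at 37 C, FRET substrate 2 h RT, then CellTiter-Glo 30 min RT and luminescence.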

[18] = qHTS assay to identify small molecule agonists of the vitamin D receptor (VDR) signaling pathway - cell viability counter screen (AID 743224)
In short: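 VDR-bla cells, 4 h after plating, exposed to compounds for 16 h at 37C; viability then read in the same wells as CellTiter-Glo luminescence after 30 min at room temperature, following the bla FRET read.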

[19] = molecular target: Peroxisome proliferator-activated receptor delta (Homo sapiens) (UniProt Q03181); assay: qHTS assay to identify small molecule antagonists of the peroxisome proliferator-activated receptor delta (PPARd) signaling pathway (AID 743215; active = well fitted inhibition curve with a large enough effect in the signal ratio in the repeat runs, not every such curve was filed as active; the % refers to the signal ratio;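 also: cells stimulated with agonist L165041 at 300 nM final during compound exposure; series mostly up to about 62 µM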)
In short: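 PPARd-bla HEK293H cells (UAS-bla reporter) preincubated 5 h, then given compound plus 300 nM final L165041 agonist for 17 h at 37 C. Beta-lactamase activity read by LiveBLAzer B/G FRET substrate fluorescence after 2 h at room temperature.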

Measured: Potency

O=C1CCC/C=C\CCCCCCCCCC1
inactive: [1] | [2] | [3] | [4] | [5] | [6] | [7] | [8] | [9] | [10] | [11] | [12] | [13]

O=C1OCc2ccccc21
inactive: [10] | [11] | [14] | [15] | [16] | [12]

CC1=C(/C=C/C(C)=C/C=C/C(C)=C\C(=O)O)C(C)(C)CCC1
inactive: [17] | [18] | [9] | [10] | [11] | [14] | [12] | [13]

O=C1CCCCCCCCCCCCCC1
inactive: [1] | [2] | [17] | [19] | [4] | [6] | [7] | [8] | [18] | [9] | [10] | [11] | [14] | [15] | [16] | [12] | [13]

N#CCCOCCC#N
inactive: [10] | [11] | [15] | [16] | [12] | [13]

C=C(C)C1CCC(C)CC1O (configuration not stated)
inactive: [10] | [11] | [14] | [15] | [12]

C=Cc1ccncc1
inactive: [10] | [11] | [14] | [15] | [16] | [12] | [13]

CCc1c(C)cc(N)c(CC)c1N
inactive: [10] | [11] | [15] | [16] | [12]

c1ccc2c(c1)-c1ccc3ccc4cccc5cc-2c1c3c45
inactive: [10] | [11] | [12]

O=c1cc[nH]cc1
inactive: [10] | [11] | [14] | [16] | [12]

O=C1OC2(c3ccccc31)c1ccc(O)c(Br)c1Oc1c2ccc(O)c1Br
inactive: [10] | [11] | [16] | [12] | [13]

CCN(CC)c1ccc(C=O)cc1
inactive: [10] | [11] | [14] | [16] | [12] | [13]

CN1CCN(C)CC1
inactive: [10] | [11] | [15] | [16] | [12] | [13]
